DAX1 inh-1: DAX1 (NR0B1) inhibitors on StAR promoter, primary screen, cell-based, luminescence, SF-1 (NR5A1), full-length DAX-1; AID 652010, 2013; HEK293T StAR-luciferase reporter, SF-1/DAX-1 repression relief; inhibition, % at 6.8 µM; actives 1.1% (n = 370,000);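 active means inhibition above the mean over all tested compounds plus 3 SD, cut at about 3.6% in these data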;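 further: 0% = DAX-1 cells with DMSO and 100% = cells lacking DAX-1 with DMSO; higher inhibition means more luminescence from relief of DAX-1 repression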
DAX1 inh-2: DAX1 (NR0B1) inhibitors, primary screen, cell-based, HEK293, Gal4-DAX1, luciferase luminescence; inhibition, % at 6.75 µM; AID 504766, 2011; Nuclear receptor subfamily 0 group B member 1 (Homo sapiens), P51843; HEK293 Gal4-DAX1 luciferase reporter; actives 0.99% (n = 340,000);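 active means inhibition above the mean over all tested compounds plus 3 SD, cut at about 4.2% in these data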;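 further: 0% = DAX1-transfected cells with DMSO and 100% = empty-vector control cells with DMSO; inhibition shows as a rise in luminescence from relieved DAX1 repression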
Target sequence (P51843 207-470 limits assumed): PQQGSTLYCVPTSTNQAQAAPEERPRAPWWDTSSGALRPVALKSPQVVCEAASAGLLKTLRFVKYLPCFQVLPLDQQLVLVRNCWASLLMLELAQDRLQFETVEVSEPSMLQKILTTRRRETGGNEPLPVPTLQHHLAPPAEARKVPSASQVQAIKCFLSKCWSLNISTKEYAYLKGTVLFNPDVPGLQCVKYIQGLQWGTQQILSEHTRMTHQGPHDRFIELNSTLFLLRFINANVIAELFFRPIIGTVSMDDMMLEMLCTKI
ssDAF12 agonist: S. stercoralis DAF-12 nuclear receptor activators, primary screen, cell-based, luminescence, HEK293, GRIP1 co-expression, lit1-tk-luc | HEK293 ssDAF-12/GRIP1 lit1-tk-luc reporter; % of 3 µM dafachronic acid response | Nuclear hormone receptor DAF-12 (Strongyloides stercoralis) | actives 1% (n = 370,000) | activation, % at 6.8 µM;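 active means activation above the mean over all tested compounds plus 3 SD, cut at about 0.9% in these data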;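 further: 0% = DMSO-only wells and 100% = 3 µM delta7-dafachronic acid wells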
hgDAF-12 ag: H. glycines DAF-12 receptor agonists, primary screen, cell-based, luminescence, HEK293, GAL4 fusion, UAS-luciferase; AID 687014, 2013; actives 1.8% (n = 370,000); Nuclear hormone receptor DAF-12 (Heterodera glycines), GAL4 fusion; activation, % at 6.8 µM; HEK293 GAL4-hgDAF12 UAS-luciferase reporter, agonist luminescence; normalized to butyrate control;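 active means activation above a cutoff set at the mean of all screened compounds plus 3 SD, cut at about 10% in these data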;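 further: 0% = DMSO wells and 100% = sodium butyrate wells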
hcDAF-12 act: H. contortus DAF-12 nuclear receptor activators, primary screen, cell-based, luminescence, HEK293, lit1-tk-luc reporter | HEK293 hcDAF-12 lit1-tk-luc reporter; 0% DMSO, 100% Δ7-dafachronic acid | actives 1.4% (n = 370,000) | activation, % at 6.8 µM;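 active means activation above the mean of all tested compounds plus 3 SD, cut at about 5.5% in these data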;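 further: 100% = response to 3 µM Δ7-dafachronic acid high control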
The depositor's hits bear a star; x = not tested or not shown. Only some compounds are listed: those with a hit (about 4.1% of all), similar ones and a draw of the others.

SMILES | DAX1 inh-1 | DAX1 inh-2 | ssDAF12 agonist | hgDAF-12 ag | hcDAF-12 act
C#CCN1CC(COc2ccccc2)Oc2cccc(Oc3ccc(C(C)C)cc3)c2S1(=O)=O (stereo not given) | 1 | x | -1 | -1 | 0
Nn1c(SCC(=O)Nc2cccc3ccccc23)nnc1-c1cc(-c2ccc(Cl)cc2)n[nH]1 | 0 | x | 0 | -2 | 2
O=C(N[C@@H](Cc1cccnc1)C(=O)N1CCC[C@H]1C(=O)NCCc1ccccc1Cl)c1ccc(Cl)c(Cl)c1 | 0 | x | -2 | -1 | 1
CCN(CC)CCN1C(=O)C(=O)/C(=C(/O)c2ccc(F)cc2)C1c1cccnc1 (stereo not given) | 0 | 5.0* | -1 | 0 | -1
Cc1nc(Cl)sc1C(=O)Nc1ccc(F)cc1 | 0 | 1 | 0 | -1 | 0
Cc1nc2c(cc1C#N)C(=O)c1ccccc1-2 | 1 | 0 | -1 | -1 | -1
Cc1cc(C)cc(NC(=O)CCc2c(C)nn(-c3ccc(N4CCCCC4)nn3)c2C)c1 | 4.1* | 0 | 0 | 8 | 0
Cc1nnc(SCc2cccc3ccccc23)s1 | 1 | 7.0* | -1 | 3 | 2
CC(C)(C)c1ccc(-c2nnc(SCC(=O)c3ccc4ccccc4c3)n2-c2ccc(Cl)cc2)cc1 | 0 | x | -1 | -3 | 2
CC(Oc1ccc2c3c(c(=O)oc2c1)CCC3)C(=O)NCC1CCC(C(=O)O)CC1 (stereo not given) | 1 | 4.7* | 0 | -1 | 0
Cc1oc(-c2ccc(Cl)cc2)nc1CS(=O)CC(=O)NCc1ccco1 (stereo not given) | 0 | 0 | -1 | 11* | -2
C=CCN(Cc1ccc2c(c1)OCO2)C(C#CC1CC1)C(C)C (stereo not given) | -1 | x | -1 | -2 | 0
O=C1c2ccccc2NC(c2ccc3c(c2)OCCO3)N1c1ccc2c(c1)OCCO2 (stereo not given) | 2 | -2 | 0 | 12* | 4
O=C(COc1ccc(Br)cc1Cl)NC(=O)NC1CCCC1 | 2 | 1 | 0 | 10 | 2
COc1ccc(-c2nc(N=Nc3ccc(O)cc3)n[nH]2)cc1 | 0 | -1 | -1 | 6 | -2
Cc1ccc(-c2nc3c4ccccc4ccn3c2Cc2ccsc2)cc1 | 0 | x | 1.4* | 9 | 4
C/C(=N\NC(=O)c1ccncc1)c1cccc(NC(=O)c2ccc(C(C)(C)C)cc2)c1 | -1 | 0 | -1 | 7 | -2
COc1ccc(C2=NOC(CN3C(=O)c4ccccc4S3(=O)=O)C2)cc1 (stereo not given) | 2 | 1 | 1 | 12* | 4
CCOc1cccc(/C=C/c2ccc3cccc(O)c3n2)c1O | 0 | 2 | 0 | 10* | 5.8*
Cc1ccc(OCCN2CCOCC2)cc1C | 0 | 1 | -1 | 2 | 1
O=S1(=O)N[C@H](Cc2ccccc2)COc2cc(N3CCCC3)ccc21 | 1 | x | -1 | -1 | -2
O=C(Cn1cnc2ccccc2c1=O)N1CCCCC1 | 0 | x | -1 | 7 | 6
CC(=O)ONC(=Nc1ccccc1)c1nonc1N | 0 | 5.2* | -1 | 2 | -1
COCCn1c(SCC(=O)N2CC(C)OC(C)C2)nc2c([nH]c3ccccc32)c1=O (stereo not given) | 1 | 0 | 0 | 4 | 5.9*
Fc1cccc(-c2cc3nc4c(c(NCc5ccco5)n3n2)CCCC4)c1 | 4.2* | 3 | 0 | 11* | 3
SMILES | DAX1 inh-1 | DAX1 inh-2 | ssDAF12 agonist | hgDAF-12 ag | hcDAF-12 act
Cc1csc(=O)n1CC(=O)OCC(=O)Nc1ccc(Cl)cc1F | 0 | -1 | -1 | 0 | 0
COC(=O)[C@H](N[C@H](/C=C/c1ccccc1)[C@@H](O)Cc1ccccc1)c1ccccc1 | -1 | x | -1 | 0 | -2
COC(=O)[C@@H](Cc1c[nH]c2ccccc12)NC(=O)CCC(=O)c1ccc(F)cc1 | 0 | 0 | 0 | 0 | 5.6*
Cc1ccc(OCc2cc(C(=O)N(C)C3CCCc4ccccc43)no2)cc1C (stereo not given) | 1 | 2 | -1 | 11* | 5.8*
CCOc1ccc(NC(=O)Cc2cccc3ccccc23)c([N+](=O)[O-])c1 | -1 | -1 | 6.7* | -3 | -1
COc1ccc2[nH]cc(C(C)c3ccccc3O)c2c1 (stereo not given) | -2 | x | -1 | 2 | 1
CCCC[C@H]1C2CC(OC(=O)Nc3ccc(Cl)cc3)C(C2)[C@H]2CCCCN21 (stereo not given in full) | 2 | x | -1 | 2 | -2
O=C(CNC(=O)c1ccc(F)cc1)c1ccc(Cl)cc1 | 1 | 1 | 0 | 11* | 3
Cc1cc(C)n(-c2ccc(C(=O)Nc3nc4ccccc4s3)cc2)n1 | 2 | 2 | 0 | 9 | 2
CCCCCCCCN1C(=O)[C@@H](CC(=O)NCc2ccc(OC)c(OC)c2)C[C@@]2(C(=O)OC)C1=C[C@H](C(C)C)O[C@@H]2C1CC1 | 0 | x | -2 | 2 | -2
N#Cc1c(Cl)c(Cl)c2nnc(-c3ccc(Br)cc3)n2c1Cl | -1 | x | 1.2* | 2 | 3
Cc1cc(N2CCNC[C@H]2C)ccc1N1CCS(=O)(=O)CC1 | 1 | x | -1 | 5 | 4
COc1cccc(OCc2cc(C(=O)N3CCCC3c3ccccn3)no2)c1 (stereo not given) | 3 | 0 | 0 | 12* | 1
CCn1cnc2cc(NCc3ccc(C)cc3)ccc21 | 4.4* | 2 | -1 | 4 | 1
CCOc1ccc(-n2c(SCC(=O)c3ccc4ccccc4c3)nnc2-c2ccco2)cc1 | -1 | x | -2 | 1 | -2
O=C(NCC(=O)N1CCCCCC1)c1ccc(Br)cc1 | 0 | 4.4* | -1 | 2 | 0
O=C1CCC[C@H]2C[C@H](NCCc3ccncc3)CC[C@]23CCCN13 | x | x | -2 | -3 | -1
Cc1ccc2nc(-c3ccccc3)c(Cc3ccsc3)n2c1 | 3 | x | 2.1* | 10 | 1
O=c1c2c3c(sc2nc2n1CCCCC2)C(O)CCC3 (stereo not given) | 4 | 1 | -1 | 11* | 2
COc1cccc(C2CCCCN(C)C2=O)c1 (stereo not given) | 1 | 4.6* | -2 | 0 | -2

From PubChem
